An excerpt weighted towards active compounds, which were near 3.1% of everything screened.
PMP22 txn prim = PMP22 gene transcription modulation; S16 Pmp22-F2sN Schwann cells, FLuc/NLuc coincidence luminescence, 24 h; Potency, µM (series often up to 57.5 µM), without a hit: at the top dose activity change, negative = inhibition, actives largely listed as inhibitors; hit rate 2% among 43,000; AID 1508649; active = clear falling dose curves in both reporters; inconclusive = both reporters move, but less clearly or upward; inactive = either reporter flat; the % is the NLuc reporter signal; also: potency is read from the fitted curve at half-maximal effect; % is scaled to controls: 0 for no effect and ±100 for the full control effect
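S16 Schwann cells carrying FLuc/NLuc coincidence reporter in the Pmp22 3' UTR treated with compound 24 h at 37C; FLuc then NLuc luminescence read sequentially by dual-luciferase reagents.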
p53null 39C kill = p53 null cell cytotoxicity, nonpermissive temperature; H1299 p53-null (neo) cells, 39C, ATPlite viability, 24 h; AID 904; Potency, µM (top dose mostly 46.1 µM), inactives show top-dose activity, negative = cell killing, actives largely listed as cytotoxic; hit rate 0.97% among 55,000;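 also: potency is read from the fitted curve at half-maximal effect; 0% = DMSO only and -100% = full killing by 100 µM tamoxifen; nearly all actives have a fitted effect of over 50% in size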
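Luminescent ATP signal reported cell survival after H1299 lines (neo, p53 null; or p53 A138V) received up to 46 uM compound and 24 hr incubation at 39C.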
p53null 32C kill = p53 null cell cytotoxicity, permissive temperature; Potency, µM (highest dose often 46.1 µM), for inactives: at the top dose activity change, negative = cytotoxicity, actives largely listed as cytotoxic; H1299-neo p53 null cells, ATP luminescence, 24 h, 32C; hit rate 0.62% among 55,000;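 also: potency is read from the fitted curve at half-maximal effect; 0% = DMSO only and -100% = full killing by 100 µM tamoxifen; nearly all actives have a fitted effect of over 55% in size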
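ATP-content luminescence in p53-null H1299-neo cells after 24 h compound exposure (up to 46 uM) at 32C permissive temperature; 0% and 100% killing set by DMSO and 100 uM tamoxifen; Hill-equation AC50.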
S16 F2sN tox = S16 Schwann cell cytotoxicity. S16 Pmp22-F2sN Schwann cells viability, CellTiter-Glo, 24 h. Potency, µM (series often up to 57.5 µM), without a hit: at the top dose activity change, negative = cytotoxicity, actives largely listed as cytotoxic. hit rate 0.48% among 43,000. AID 1508642; also: potency is read from the fitted curve at half-maximal effect; % is scaled to controls: 0 for no effect and ±100 for the full control effect; nearly all actives have a fitted effect of over 65% in size
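Rat S16 Schwann reporter line, 24 h treatment with library compounds delivered at 23 nL per well. Cell viability by CellTiter-Glo luminescence.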
mTORC1 inh = inhibitors of mTORC1 signaling in Tsc2-/- p53-/- MEF cells. Tsc2-/- p53-/- MEF, phospho-rpS6 immunofluorescence/PI, 24 h. Potency, µM (top dose mostly 38.3 µM), for the others: at the highest dose activity change, negative = inhibition, actives largely listed as inhibitors. hit rate 0.78% among 44,000;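 also: potency is read from the fitted curve at half-maximal effect; plate controls were DMSO for no effect and rapamycin for full effect; nearly all actives have a fitted effect of over 50% in size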
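Immunofluorescence of rpS6 phosphorylation in Tsc2-/-, p53-/- MEFs after 24 h compound exposure, normalized to propidium iodide signal. Activity is expressed as % positive cells, thresholded with 7.5 nM rapamycin.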
OvCa metastasis = blocks SKOV3ip1 adhesion and invasion in omental model | SKOV3ip1-GFP adhesion/invasion on 3D omental model, fluorescence | Potency, µM (doses to about 45.8 µM), inactives show at the highest dose activity change, negative = inhibition, most hits filed as inhibitors | hit rate 0.1% among 46,000 | AID 1963576;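 also: potency is read from the fitted curve at half-maximal effect; plate controls were DMSO wells for no effect and tomatine positive control wells for full effect; nearly all actives have a fitted effect of over 65% in size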
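A 3D layer of primary human omental fibroblasts, mesothelial cells, fibronectin and collagen I, grown 48 hr, received SKOV3ip1-GFP cells in serum-free medium plus compounds at 0.36-46 umol/L. After 2 hr RT and 16 hr 37 C, fixed adherent GFP cells were counted; normalized to DMSO and tomatine.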
NLuc saturating = counter-screen for PMP22 expression modulators: NanoLuc inhibition, saturating substrate; shares compounds with PMP22 txn prim; Secreted NLuc enzyme (filtered S16 cell medium), Nano-Glo luminescence; Potency, µM (top dose mostly 57.5 µM), for inactives: at the top dose activity change, negative = inhibition, most hits filed as inhibitors; hit rate 4% among 690; AID 1508638; also: potency is read from the fitted curve at half-maximal effect; % is scaled to controls: 0 for no effect and ±100 for the full control effect
NLuc Km counter = NanoLuc inhibition at Km substrate, PMP22 artifact check | shares compounds with PMP22 txn prim | secreted NLuc enzyme, coelenterazine luminescence, Km conditions | Potency, µM (doses to about 57.5 µM), for inactives: top-dose activity change, negative = inhibition, most hits filed as inhibitors | hit rate 5% among 690; also: potency is read from the fitted curve at half-maximal effect; % is scaled to controls: 0 for no effect and ±100 for the full control effect
FLuc counter = counter-screen for PMP22 expression modulators: firefly luciferase inhibition; shares compounds with PMP22 txn prim; purified P. pyralis FLuc, luminescence, 10 min; Potency, µM (top dose mostly 57.5 µM), for the others: top-dose activity, negative = inhibition, most hits filed as inhibitors; 690 tested, under 10 active; AID 1508640; also: % of control where 0% means no effect
Target sequence (P08659 whole entry, looked up): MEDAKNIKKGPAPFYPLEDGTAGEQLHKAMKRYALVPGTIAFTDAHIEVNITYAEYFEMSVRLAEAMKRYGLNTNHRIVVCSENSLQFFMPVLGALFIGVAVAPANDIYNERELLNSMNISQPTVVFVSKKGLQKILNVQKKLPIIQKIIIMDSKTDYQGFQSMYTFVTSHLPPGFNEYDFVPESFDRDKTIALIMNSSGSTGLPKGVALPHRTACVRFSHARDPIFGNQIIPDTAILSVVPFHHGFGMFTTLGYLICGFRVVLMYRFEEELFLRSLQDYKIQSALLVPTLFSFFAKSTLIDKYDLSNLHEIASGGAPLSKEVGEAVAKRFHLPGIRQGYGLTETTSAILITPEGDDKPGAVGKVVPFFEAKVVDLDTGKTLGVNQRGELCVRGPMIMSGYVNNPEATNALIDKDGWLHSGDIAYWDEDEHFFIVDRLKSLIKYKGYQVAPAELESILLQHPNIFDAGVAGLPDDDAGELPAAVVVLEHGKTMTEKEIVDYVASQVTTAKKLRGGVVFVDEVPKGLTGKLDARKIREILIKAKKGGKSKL
S16 F2sN tox cnf = confirmation of cytotoxicity in S16 Pmp22-F2sN Schwann cells (luciferase reporters placed in the Pmp22 gene); shares compounds with PMP22 txn prim; S16 Schwann cells viability, CellTiter-Glo ATP luminescence, 24 h; Potency, µM (series often up to 57.5 µM), without a hit: at the top dose activity change, negative = viability loss, most hits filed as cytotoxic; hit rate 7% among 690; also: potency is read from the fitted curve at half-maximal effect; % is scaled to controls: 0 for no effect and ±100 for the full control effect
PMP22 txn cnf = PMP22 transcription modulation, confirmatory. hit rate 22% among 690. shares compounds with PMP22 txn prim. Potency, µM (series often up to 57.5 µM), inactives show top-dose activity change, negative = inhibition, actives largely listed as inhibitors. S16 Schwann cells Pmp22-F2sN, dual luciferase, 24 h; active = clear falling dose curves in both reporters; inconclusive = both reporters move, but less clearly or upward; inactive = either reporter flat; the % is the FLuc reporter signal; also: potency is read from the fitted curve at half-maximal effect
PMP22 prot conf = confirmation of modulators of rat PMP22 protein expression; shares compounds with PMP22 txn prim; S16 Schwann cells Pmp22-HiBiT, luminescence, 48 h; Potency, µM (series often up to 27.9 µM), without a hit: at the top dose activity change, negative = inhibition, usual class: inhibitors; 95 tested, under 10 active; AID 1508647
Target sequence (P25094 whole entry, looked up): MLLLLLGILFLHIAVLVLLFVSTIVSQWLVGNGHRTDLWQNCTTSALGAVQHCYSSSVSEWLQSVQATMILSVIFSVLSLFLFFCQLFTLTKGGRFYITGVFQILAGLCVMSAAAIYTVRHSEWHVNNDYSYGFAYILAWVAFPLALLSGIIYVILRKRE
* hit, by the source's call; i = inactive; ? = inconclusive; nt = no result shown. Unless noted, calls follow the shape of the dose curve; as a rule, active = well fitted curve in the direction sought with a large enough effect; inconclusive = small, poorly fitted or top-dose-only effect, or another doubt; inactive = no such curve, though single readings can be large; an effect the other way counts as inactive or inconclusive.

SMILES | PMP22 txn prim | p53null 39C kill | p53null 32C kill | S16 F2sN tox | mTORC1 inh | OvCa metastasis | NLuc saturating | NLuc Km counter | FLuc counter | S16 F2sN tox cnf | PMP22 txn cnf | others
CCCNS(=O)(=O)Nc1ncnc(OCCOc2ncc(Br)cn2)c1-c1ccc(Br)cc1 | nt | nt | nt | nt | nt | -13.2% | nt | nt | nt | nt | nt
COc1cc(Cl)c(C)cc1NC(=O)c1cc2c(s1)-c1c(C)cccc1OC2 | ? | -17.7% | -10.4% | -5.1% | -8.6% | -18.5% | nt | nt | nt | nt | nt
CCCCN(CC)C(=O)CSc1nc2n[nH]c(C)c2c(=N)n1-c1ccc(CC)cc1 | 16.8µM* | 10.2% | ? | ? | 0.1% | i | ? | ? | 1.8% | 13.7% | ?
CC(=O)c1ccc(NC(=O)CSC2=Nc3ccccc3N=C(c3ccc(F)cc3)C2)cc1 | 14.5µM* | 40.9% | -5.2% | ? | 3.8% | 15.6% | ? | ? | -0.1% | -6.2% | ?
Cc1c(C(=O)Nc2ccccc2Br)oc2ccc(S(=O)(=O)N3CCCCC3)cc12 | ? | 6.2% | -9.3% | 2.8% | 10.0% | 7.4% | -0.7% | 8.1% | 3.2% | -7.3% | ?
COc1ccc(NC(=O)CCNS(=O)(=O)c2ccc3c(c2)CCN3C(=O)C2CC2)cc1Cl | 14.1µM* | 7.6% | 6.4% | -24.8% | -23.6% | -25.4% | ? | ? | -4.9% | -6.6% | -38.4%
CCNC(=O)C1CCN(c2nnc(C)c3c(C)n(-c4ccc(OC)cc4)nc23)CC1 | ? | 9.7% | 2.0% | -16.6% | -3.1% | -2.3% | nt | nt | nt | nt | nt
COC(=O)c1ccccc1NC(=O)c1oc2ccc3c(c2c1C)C(=O)CC(C)(C)O3 | -17.6% | 3.6% | -6.5% | 11.8% | 1.5% | i | nt | nt | nt | nt | nt
COC(=O)CN(c1ccccc1)S(=O)(=O)c1ccc(F)cc1 | nt | 6.3% | 0.6% | nt | nt | nt | nt | nt | nt | nt | nt
CNc1oc(-c2ccc(COc3ccc(C)cc3)o2)nc1C#N | -50.3% | ? | 6.0% | -3.5% | -1.0% | 7.3% | nt | nt | nt | nt | nt
CCC(Sc1nncn2c1cc1occc12)C(=O)Nc1ccc(C)c(Cl)c1 (configuration not stated) | 16.8µM* | 6.3% | 5.9% | ? | 0.0% | 4.2% | ? | ? | -15.6% | -4.5% | ?
Cc1cccn2c(=O)c3cc(C#N)c(=O)n(-c4nnc(SCc5ccc(F)cc5)s4)c3nc12 | 10µM* | -23.6% | -13.6% | ? | -4.7% | 2.1% | -6.9% | -1.5% | 11.5% | 8.3% | -28.4%
Cc1cccc(-n2c(=O)c3c(c4cc(C)ccc4n3C)n(CC(=O)NCCC3=CCCCC3)c2=O)c1 | ? | -14.1% | -2.5% | -0.4% | -5.8% | 2.5% | 2.2% | 12.3% | 5.1% | ? | 17.2µM* | PMP22 prot conf=4.4%
O=C(c1ccc(CS(=O)c2ccccc2Cl)o1)N1CCN(c2cccc(C(F)(F)F)c2)CC1 (configuration not stated) | 11.9µM* | ? | -2.1% | -25.7% | ? | -3.3% | -14.3% | ? | -1.1% | -38.6% | ? | PMP22 prot conf=?
Cc1ccc(NC(=O)c2oc3ccc4c(c3c2C)C(=O)CC(C)(C)O4)c(C)c1 | -6.1% | -6.5% | -16.0% | 15.6% | 5.6% | -15.2% | nt | nt | nt | nt | nt
COc1ccc(-c2cc(C(F)(F)F)nc(S(C)(=O)=O)n2)cc1 | 20µM* | ? | ? | ? | 14.7µM* | ? | -15.7% | 13.7µM* | -9.5% | ? | 16.5µM* | PMP22 prot conf=3.6%
C#C[C@]1(O)CC[C@H]2[C@H]3CCc4cc(OC)ccc4[C@H]3CC[C@@]21C | nt | nt | nt | nt | nt | -13.2% | nt | nt | nt | nt | nt
Cc1nc(Nc2n[nH]c3c2CN(C(=O)N[C@H](CN(C)C)c2ccccc2)C3(C)C)c2sccc2n1 | nt | nt | nt | nt | nt | 30.2% | nt | nt | nt | nt | nt
COc1ccc(C(=O)Nc2cc3cc(Cl)ccc3oc2=O)cc1OC | -18.1% | -9.8% | 18.4% | 0.7% | 0.2% | -16.2% | nt | nt | nt | nt | nt
CCOc1cc2c(c(F)c1OCC)C(=N)N(CC(=O)c1cc(N3CCOCC3)c(OC)c(C(C)(C)C)c1)C2 | nt | nt | nt | nt | nt | -27.2% | nt | nt | nt | nt | nt
CCOCCCn1c(=N)c(C(=O)NC2CCCC2)cc2c(=O)n3cccc(C)c3nc21 | ? | -6.5% | 3.3% | -3.3% | -6.2% | 17.3% | -5.3% | 1.1% | 0.1% | 24.0% | ?
C[C@H](CCC(=O)O)[C@H]1CC[C@H]2[C@@H]3[C@H](O)C[C@@H]4C[C@H](O)CC[C@]4(C)[C@@H]3CC[C@]12C | nt | nt | nt | nt | nt | 3.2% | nt | nt | nt | nt | nt
Cc1ccc(NC(=O)N2CCN(c3ccc(Cl)c(Cl)c3)CC2)cc1 | ? | ? | 5.1% | -29.7% | -19.7% | -3.5% | nt | nt | nt | nt | nt
CC(C)OCCCNC(=O)CSc1c2c(nc3ccc(Cl)cc13)CCCC2 | 12.1µM* | 85.5% | 3.8% | ? | -10.2% | ? | -10.2% | 5.2% | 2.2% | ? | 19.3µM*
Cc1ccc(C)c(CSc2ccc3nnc(CCNS(=O)(=O)c4ccccc4)n3n2)c1 | -5.9% | -0.9% | -4.8% | 0.2% | 0.5% | 37.2% | nt | nt | nt | nt | nt
Cc1ccc(NS(=O)(=O)c2ccc3[nH]c4c(c3c2)CCCC4)cc1N(C)C | 16.8µM* | -15.7% | 16.8% | ? | -16.8% | -20.2% | 2.1% | -19.8% | 1.4% | 7.0% | ?

Assay outcomes (PubChem BioAssay)
